Abeta rescue = A-beta toxicity reversal in yeast | yeast expressing A-beta42, growth rescue, OD600, 48 h; response scale: 0% DMSO, 100% iron-clioquinol control | Potency, µM (series often up to 46.1 µM), most hits filed as activators | 0.063% of 410,000 active | AID 1347071; also: nearly all actives have a fitted effect of over 55% in size
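Yeast growth medium received pinned compounds, then yeast cells expressing toxic A-beta were added; plates incubated at 30 C for 48 hr. Growth read as absorbance at 600 nm, normalized to DMSO and equimolar FeCl3 plus clioquinol controls.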
CCT chaperon mod = changes cytosolic chaperonin activity; purified chaperonin ATPase assay, HTRF ADP detection, 30 min; activity change, % (concentration not given with the values), hits read low; 0.3% of 360,000 active; in the data active = activity change below about -30%
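ATPase activity: ADP formed was measured by HTRF Transcreener (665/615 nm ratio) after 30 min at 37 deg C with 10 uM ATP. Compounds screened at one 76 uM concentration against 40 or 20 nM TRiC in Tris pH 7.4/KCl/MgCl2/DTT buffer.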
Mm-Cpn inhibitor = blocks the Methanococcus maripaludis chaperonin Mm-Cpn | purified Mm-Cpn ATPase, ADP Transcreener TR-FRET | Potency, µM (doses to about 76.9 µM), usual class: inhibitors | 0.031% of 330,000 active | AID 504842; also: nearly all actives have a fitted effect of over 80% in size
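Reaction buffer contained 30 mM Tris pH 7.4, 100 mM KCl, 5 mM MgCl2 and 1 mM DTT. Mm-CPN (25 nM final) hydrolysed 10 uM ATP over 30 min at 37°C; ADP was read by HTRF.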
TDP43 rescue = inhibitors of TDP-43 toxicity in yeast. 1.8% of 410,000 active. Potency, µM (top dose mostly 46.1 µM), most hits filed as activators. AID 652104. TDP-43 expressing yeast growth rescue, BacTiter-Glo, 24 h; also: nearly all actives have a fitted effect of over 50% in size
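Readout is BacTiter-Glo luminescence of cell growth, so inhibitors register as activators. TDP-43-expressing yeast at OD600=0.02 in galactose medium, after raffinose pregrowth to mid-log, were incubated with compound for 24 hr at 30 deg C.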
aSyn rescue = inhibitors of alpha-synuclein toxicity in yeast; Yeast expressing alpha-synuclein, growth rescue, BacTiter-Glo, 24 h; Potency, µM (top dose mostly 46.1 µM), usual class: activators; 0.14% of 370,000 active; AID 652106; also: nearly all actives have a fitted effect of over 65% in size
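Galactose-induced alpha-syn yeast (OD600=0.02, raffinose-pregrown) + pinned cpd, 24 hr, 30 deg C; growth by BacTiter-Glo luminescence. Growth restoration scores as activation.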
FUS yeast rescue = rescues growth of FUS-expressing yeast; S. cerevisiae FUS-expressing, growth rescue, OD600, 24 h; Potency, µM (doses to about 76.6 µM), most hits filed as activators; 0.24% of 390,000 active; also: nearly all actives have a fitted effect of over 55% in size
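Absorbance at 600 nm, taken 24hr after compound addition, measured rescue of FUS-yeast growth at 30C. Induction used 2% galactose with seeding at OD 0.005. Controls: CP55940 from 92uM final, DMSO only.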
A number is an active result. This is a sample that favours compounds with a hit; in the whole collection about 2.3% have one here. Unless noted, calls follow the shape of the dose curve; as a rule, active = well fitted curve in the direction sought with a large enough effect; inconclusive = small, poorly fitted or top-dose-only effect, or another doubt; inactive = no such curve, though single readings can be large; an effect the other way counts as inactive or inconclusive.

Results for Cc1cccc(-n2ccnc2SCC(=O)Nc2cccc3ccccc23)c1 ?
Abeta rescue: inactive; TDP43 rescue: 22µM; aSyn rescue: inactive; FUS yeast rescue: inactive

Results for COc1ccc(Cl)cc1NC(=O)C(C)n1nnc2sc3c(c2c1=O)CCCC3 (configuration not stated) ?
Abeta rescue: inactive; TDP43 rescue: inactive; FUS yeast rescue: inactive

Results for O=C(CSc1nccn1-c1cccc(Cl)c1)Nc1cccc2ccccc12 ?
Abeta rescue: inactive; TDP43 rescue: 16µM; FUS yeast rescue: inactive

Results for Cc1cc(C(=O)Nc2nnc(C(F)(F)F)s2)cs1 ?
Abeta rescue: inactive; CCT chaperon mod: -33.7; Mm-Cpn inhibitor: inactive; TDP43 rescue: inactive; aSyn rescue: inactive; FUS yeast rescue: inactive

Results for O=C(CSc1nc2sc3c(c2c(=O)n1-c1ccc(Cl)cc1)CCCC3)c1ccccc1Cl ?
FUS yeast rescue: inactive

How did Cc1ccc(C(=O)c2cn(Cc3cccc(C)c3)c3nc(C)ccc3c2=O)cc1 do in these assays?
Abeta rescue: inactive; TDP43 rescue: 20µM; FUS yeast rescue: inactive

How did COc1ccccc1Cc1c(-c2ccc(OC)c(OC)c2)nc2c3ccccc3ccn12 do in these assays?
Abeta rescue: inactive; CCT chaperon mod: inactive; TDP43 rescue: 11.2µM; aSyn rescue: inactive; FUS yeast rescue: inconclusive

Results for Fc1ccc(-c2nc3c4ccccc4ccn3c2Cc2cccc(Cl)c2)cc1 ?
Abeta rescue: inactive; CCT chaperon mod: inactive; TDP43 rescue: 14µM; aSyn rescue: inactive; FUS yeast rescue: inactive

What do the screens show for `O=C(N/N=C/c1sc(N2CCOCC2)nc1-c1ccccc1)c1ccccc1Cl`?
Abeta rescue: inactive; CCT chaperon mod: inactive; Mm-Cpn inhibitor: inactive; TDP43 rescue: inactive; aSyn rescue: inactive; FUS yeast rescue: inactive

What do the screens show for `O=C(NC(=S)Nc1ccccc1N1CCCC1)c1cccc(F)c1`?
Abeta rescue: 7.94µM; CCT chaperon mod: inactive; Mm-Cpn inhibitor: inactive; TDP43 rescue: inactive; aSyn rescue: inactive; FUS yeast rescue: inactive

Results for COC(=O)c1cc(Cl)cc2c(C)c(C3(O)CCCCC3)[nH]c12 ?
Abeta rescue: inactive; CCT chaperon mod: inactive; Mm-Cpn inhibitor: inactive; TDP43 rescue: 35.5µM; aSyn rescue: inconclusive; FUS yeast rescue: inactive

What do the screens show for `COc1cc2nc(N3CCCCC3)nc(NC3CC3)c2cc1OC`?
aSyn rescue: inactive

How did COc1ccc(OC)c(CCNC(=O)c2nn(C)c3c2CSc2ccccc2-3)c1 do in these assays?
Abeta rescue: inactive; TDP43 rescue: 22.4µM; FUS yeast rescue: inactive

What do the screens show for `C=CCNC(=O)C1CCN(c2cncnc2)CC1`?
FUS yeast rescue: inactive

How did Cc1ccc(NC(=O)COC(=O)c2cc(Cl)ccc2[N+](=O)[O-])cc1 do in these assays?
Abeta rescue: inactive; CCT chaperon mod: inactive; Mm-Cpn inhibitor: inactive; TDP43 rescue: 18µM; aSyn rescue: inactive

How did O=S(=O)(Nc1nc2ccccc2nc1Cl)c1ccccc1 do in these assays?
Abeta rescue: inactive; CCT chaperon mod: inactive; Mm-Cpn inhibitor: inactive; TDP43 rescue: 35.5µM; aSyn rescue: inactive; FUS yeast rescue: inactive

How did CCN(CC)S(=O)(=O)c1ccc(C)c(NC(=O)COC(=O)C=C(C)C)c1 do in these assays?
Abeta rescue: inactive; CCT chaperon mod: inactive; Mm-Cpn inhibitor: inactive; TDP43 rescue: inactive; aSyn rescue: inactive; FUS yeast rescue: inactive

How did CCCCN1CCN(C(=O)c2cn(C(C)c3ccccc3)nn2)CC1 (configuration not stated) do in these assays?
FUS yeast rescue: inactive

Results for Cc1cc(Cl)c2oc(C(=O)N3CCN(c4cccc(C)n4)CC3)c(C)c2c1 ?
Abeta rescue: inactive; CCT chaperon mod: inactive; Mm-Cpn inhibitor: inactive; TDP43 rescue: inconclusive; aSyn rescue: inactive; FUS yeast rescue: inactive

Source: PubChem
